Reference: PubChem BioAssay (NCATS)
Records with an inconclusive call do not appear. A number with no mark means an inactive call. Active and inactive are the calls of the source. Calls come from the whole dose curve; as a rule, active = well fitted inhibition curve with a large enough effect; inconclusive = small, poorly fitted or top-dose-only effect; inactive = flat fitted curve, though single readings scatter.

tested on: Zika virus NS2B-NS3 protease; experiment: Primary screen GU AMC qHTS for Zika virus inhibitors (AID 1347154); conditions: Zika NS2B-NS3 unlinked protease, AMC fluorogenic substrate; series mostly up to 54.1 µM; activity change, negative = inhibition: at the top concentration;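 note: 0% = no-inhibitor control and -100% = no-enzyme control; nearly all actives have a fitted effect of over 70% in size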
In short: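 Fluorogenic AMC-substrate cleavage by noncovalent NS2B-NS3 protease complex (25 nM, pH 8.0 Tris buffer with Tween 20) followed for 15 minutes at room temperature (~20% conversion). Percent inhibition from ex340/em450 signal change, fitted by 4-parameter Hill equation.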

**Q.** For O=C(NCN1CCOCC1)c1cnccn1, which “activity change, negative = inhibition” value is on record?
**A.** The value was -1.13%.

**Q.** Which “activity change, negative = inhibition” value does the source give for Cn1c([N+](=O)[O-])cnc1COC(N)=O here?
**A.** Its value is -0.989%.

**Q.** With Nc1ncnc2c1ncn2[C@@H]1O[C@H](COP(=O)(O)O)[C@@H](O)[C@H]1O as the compound, how does the “activity change, negative = inhibition” value read?
**A.** Its value is 5.62%.

**Q.** How did the “activity change, negative = inhibition” value turn out when C=CCOc1ccccc1OCC(O)CNC(C)C (stereo unspecified) was run?
**A.** The value was -2.79%.

**Q.** With CCCCCCCCCCC(CO)CCCCCCCC (stereo unspecified) as the compound, how does the “activity change, negative = inhibition” value read?
**A.** The value was -0.744%.

**Q.** Which “activity change, negative = inhibition” value does the source give for NNC(=O)CP(=O)(c1ccccc1)c1ccccc1 here?
**A.** Its value is -8.46%.

**Q.** For C[C@]1(Cn2ccnn2)[C@H](C(=O)O)N2C(=O)C[C@H]2S1(=O)=O, which “activity change, negative = inhibition” value is on record?
**A.** The value was -6.63%.

**Q.** Which “activity change, negative = inhibition” value does the source give for COCC(=O)Nc1c(I)c(C(=O)NCC(O)CO)c(I)c(C(=O)N(C)CC(O)CO)c1I (stereo unspecified) here?
**A.** The value was 1.15%.

**Q.** With CC(=O)Nc1ccc(OCCOCCOc2ccc(NC(C)=O)cc2)cc1 as the compound, how does the “activity change, negative = inhibition” value read?
**A.** Its value is 6.29%.

**Q.** How did the “activity change, negative = inhibition” value turn out when CNc1c2c(nn1C)CCCC2 was run?
**A.** The value was -7.23%.

**Q.** How did the “activity change, negative = inhibition” value turn out when CC(C)=CCC/C(C)=C/CO was run?
**A.** The value was -1.39%.

**Q.** For Cc1ccsc1C(=CCCN1CCC[C@@H](C(=O)O)C1)c1sccc1C, which “activity change, negative = inhibition” value is on record?
**A.** The value was 12.1%.

**Q.** How did the “activity change, negative = inhibition” value turn out when Cc1ccc(S(=O)(=O)NC(=O)NC2CCCCC2)cc1 was run?
**A.** The value was -1.6%.

**Q.** CCC(C)(CN(C)C)OC(=O)c1ccccc1 (stereo unspecified) was tested. Which “activity change, negative = inhibition” value did it give?
**A.** Its value is -0.189%.

**Q.** How did the “activity change, negative = inhibition” value turn out when CCCCCCCC(=O)OCC(O)CO (stereo unspecified) was run?
**A.** The value was 0.755%.

**Q.** Which “activity change, negative = inhibition” value does the source give for O=C1c2ccccc2C(=O)C1c1ccc(Br)cc1 here?
**A.** Its value is -13.4%.

**Q.** How did the “activity change, negative = inhibition” value turn out when CC[N+](C)(CC)CCOC(=O)C1c2ccccc2Oc2ccccc21 was run?
**A.** The value was -2.52%.

**Q.** For C[N+](C)(C)CC(O)CC(=O)[O-] (stereo unspecified), which “activity change, negative = inhibition” value is on record?
**A.** The value was -0.987%.

**Q.** With CCOC(N)=O as the compound, how does the “activity change, negative = inhibition” value read?
**A.** Its value is -4.18%.

**Q.** For C/C(=C(\CCO)SS/C(CCO)=C(\C)N(C=O)Cc1cnc(C)nc1N)N(C=O)Cc1cnc(C)nc1N, which “activity change, negative = inhibition” value is on record?
**A.** The value was 2.62%.

**Q.** COc1ccc2cc(CCC(C)=O)ccc2c1 was tested. Which “activity change, negative = inhibition” value did it give?
**A.** The value was -0.581%.

**Q.** For Cc1ccccc1N=Nc1ccc(N=Nc2c(O)ccc3ccccc23)c(C)c1, which “activity change, negative = inhibition” value is on record?
**A.** The value was -4.01%.

**Q.** How did the “activity change, negative = inhibition” value turn out when CC(=O)Nc1ccc(C(=O)O)cc1 was run?
**A.** The value was 1.39%.

**Q.** Which “activity change, negative = inhibition” value does the source give for O=c1[nH]c(=O)n([C@H]2C[C@H](O)[C@@H](CO)O2)cc1I here?
**A.** Its value is -0.616%.

**Q.** Which “activity change, negative = inhibition” value does the source give for NC(=O)N[C@@H](CCC(=O)O)C(=O)O here?
**A.** The value was -2.22%.

**Q.** CCN(CC)CCOC(=O)C(c1ccccc1)c1ccccc1 was tested. Which “activity change, negative = inhibition” value did it give?
**A.** Its value is 0.192%.

**Q.** With CCc1nnc(NS(=O)(=O)c2ccc(N)cc2)s1 as the compound, how does the “activity change, negative = inhibition” value read?
**A.** Its value is 2.05%.

**Q.** For O[C@@H]1CO[C@H]2[C@@H]1OC[C@@H]2O, which “activity change, negative = inhibition” value is on record?
**A.** Its value is -0.365%.

**Q.** For C[N+](C)(C)CC[N+]1(C)Cc2c(Cl)c(Cl)c(Cl)c(Cl)c2C1, which Potency is on record?
**A.** The Potency was “inactive”.

**Q.** How did the “activity change, negative = inhibition” value turn out when CC(C(=O)O)c1ccc2c(c1)Cc1cccnc1O2 (stereo unspecified) was run?
**A.** Its value is -1.36%.

**Q.** CN[C@@H]1[C@@H](O)[C@@H](O[C@@H]2[C@H](O)[C@H](O[C@H]3OC(CN)=CC[C@H]3N)[C@@H](N)C[C@H]2N)OCC1(C)O (stereo partly specified) was tested. Which “activity change, negative = inhibition” value did it give?
**A.** The value was -0.839%.

**Q.** For O=C(O)/C=C/c1ccc(Cn2ccnc2)cc1, which “activity change, negative = inhibition” value is on record?
**A.** Its value is 2.41%.

**Q.** CC[N+](CC)(CC(=O)Nc1c(C)cccc1C)Cc1ccccc1 was tested. Which “activity change, negative = inhibition” value did it give?
**A.** The value was -5.06%.

**Q.** Which “activity change, negative = inhibition” value does the source give for CC[C@H](C)[C@H](N)C(=O)O here?
**A.** The value was 9.44%.

**Q.** How did the “activity change, negative = inhibition” value turn out when OCCN1C[C@H](O)[C@@H](O)[C@H](O)[C@H]1CO was run?
**A.** The value was 0.804%.

**Q.** With Nc1ccc(C(=O)Oc2ccccc2)c(O)c1 as the compound, how does the “activity change, negative = inhibition” value read?
**A.** The value was -3.07%.
